According to PubChem BioAssay (NCI):
Several values for one entry are separate records, joined by “and”; a condition that tells them apart may be missing. Equal entries are not always repeated. About 79,000 compounds went through this panel and 15% of them were active in at least one assay; those are over-represented in the sample as a whole. Some compounds were tested as several samples or in several runs, with calls that do not always agree. Activity calls are given as the source filed them. Rule as the data show it: active = growth inhibition above about 70%; inactive = the rest.

Experiments:
[1] = NCI Yeast Anticancer Drug Screen. Data for the rad52 strain (AID 147);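 also: 0% = growth of vehicle-treated control cultures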; conditions: S. cerevisiae rad52 mutant growth inhibition, stronger effect = higher value
How it was run: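 Here a repair-compromised yeast strain receives each compound; its growth is then quantified and normalised to vehicle-only controls.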

[2] = NCI Yeast Anticancer Drug Screen. Data for the wt1 strain (AID 149);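 also: 0% = growth of vehicle-treated wt1 cultures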; conditions: S. cerevisiae wt1 strain (SPY 50644) growth inhibition, stronger effect = higher value
How it was run: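 Each compound is tested on wt1 yeast and the loss of growth versus vehicle gives the inhibition value.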

[3] = NCI Yeast Anticancer Drug Screen. Data for the rad50EPP+ strain (AID 151);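 also: 0% = growth of vehicle-treated control cultures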; conditions: S. cerevisiae rad50 mutant strain, stronger effect = higher value
How it was run: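 Read-out is yeast growth inhibition relative to vehicle; cells used were the rad50EPP+ strain.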

[4] = NCI Yeast Anticancer Drug Screen. Data for the mgt1 strain (AID 153); conditions: S. cerevisiae mgt1 mutant growth inhibition, stronger effect = higher value
How it was run: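 Measured: inhibition of mgt1 yeast growth by compound, normalized to vehicle-treated cultures.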

[5] = NCI Yeast Anticancer Drug Screen. Data for the rad50 strain (AID 155);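 also: 0% = growth of vehicle-only cultures of the same strain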; conditions: S. cerevisiae rad50 strain growth inhibition, stronger effect = higher value
How it was run: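 Vehicle-treated cultures provide the reference for the growth inhibition reported for compound-exposed, repair-deficient yeast.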

[6] = NCI Yeast Anticancer Drug Screen. Data for the mec2-1 strain (AID 157); conditions: S. cerevisiae mec2-1 strain, stronger effect = higher value
How it was run: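 Using mec2-1 yeast: add compound, measure growth, express inhibition versus vehicle-treated cultures.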

[7] = NCI Yeast Anticancer Drug Screen. Data for the rad14 strain (AID 159);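 also: 0% = growth of vehicle-treated control cultures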; conditions: S. cerevisiae rad14 strain growth inhibition, stronger effect = higher value
How it was run: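 Inhibition of growth is reported for a repair-deficient yeast mutant following compound treatment, calculated relative to cultures that received vehicle.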

[8] = NCI Yeast Anticancer Drug Screen. Data for the sgs1 mgt1 strain (AID 161);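 also: 0% = growth of cultures given vehicle only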; conditions: S. cerevisiae sgs1 mgt1 strain, stronger effect = higher value
How it was run: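 Yeast cells carrying a defined DNA-repair defect were exposed to test compounds. Growth inhibition was measured relative to vehicle-treated controls.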

[9] = NCI Yeast Anticancer Drug Screen. Data for the CLN2oe strain (AID 163);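 also: 0% = growth of vehicle-only control cultures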; conditions: S. cerevisiae CLN2oe strain, stronger effect = higher value
How it was run: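 Whole-cell yeast growth assay. A strain engineered for altered cell-cycle control received compound, and inhibition relative to vehicle-treated cultures was recorded.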

[10] = NCI Yeast Anticancer Drug Screen. Data for the cln2 rad14 strain (AID 165);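 also: 0% = growth equal to vehicle treated cultures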; conditions: S. cerevisiae cln2 rad14 strain, stronger effect = higher value
How it was run: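 Yeast strain cln2 rad14, bearing defects in cell cycle control and DNA repair, serves as the test system; values reflect growth inhibition compared with vehicle.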

[11] = NCI Yeast Anticancer Drug Screen. Data for the bub3 strain (AID 167); conditions: S. cerevisiae bub3 mutant strain, stronger effect = higher value
How it was run: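 Mutant yeast screening strain plus compound; vehicle-treated cultures serve as the 0% inhibition reference.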

[12] = NCI Yeast Anticancer Drug Screen. Data for the wt2 strain (AID 169); conditions: S. cerevisiae wt2 strain growth inhibition, stronger effect = higher value
How it was run: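 Treated yeast vs. vehicle-treated yeast: growth inhibition determined.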

[13] = NCI Yeast Anticancer Drug Screen. Data for the mlh1 strain (AID 171);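 also: 0% = growth of vehicle-treated control cultures of the same strain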; conditions: S. cerevisiae mlh1 strain growth inhibition, stronger effect = higher value
How it was run: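 A yeast strain with a defined genetic lesion serves as the test organism. Cultures receive compound or vehicle, and growth is measured.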

[14] = NCI Yeast Anticancer Drug Screen. Data for the sgs1 strain (AID 173);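 also: 0% = growth of vehicle-only control cultures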; conditions: S. cerevisiae sgs1 mutant, stronger effect = higher value
How it was run: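 A genetically defined yeast mutant is incubated with the test compound, and its growth is compared to that of the same strain given vehicle.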

[15] = NCI Yeast Anticancer Drug Screen. Data for the mlh1 rad18 strain (AID 175); conditions: S. cerevisiae mlh1 rad18 strain growth inhibition, stronger effect = higher value
How it was run: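 Steps: expose repair-defective yeast to compound; measure growth; express inhibition against vehicle-treated controls.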

[16] = at 5.0 µM (retest, dose inferred, filed as 0.5)
[17] = at 50.0 µM (retest, dose inferred, filed as 5.0)

Measured: growth inhibition

Nc1ccn(C2OC(COP(=O)(O)O)C(O)C2O)c(=O)n1 (stereo not drawn)
active: [3]; at 100.0 µM 72% | [8]; [17] 75% | [14]; at 33.0 µM 82% | [14]; at 100.0 µM 86%
inactive: [1]; at 1.2 µM -1% | [1]; at 3.7 µM 0% | [1]; at 11.0 µM 3% | [1]; at 33.0 µM 5% | [1]; at 100.0 µM 6% | [2]; at 1.2 µM -11% | [2]; at 3.7 µM 1% | [2]; at 11.0 µM 2% | [2]; at 33.0 µM 0% | [2]; at 100.0 µM 1% | [3]; at 1.2 µM -5% | [3]; at 3.7 µM -2% | [3]; at 11.0 µM 8% | [3]; at 33.0 µM 37% | [4]; at 1.2 µM 2% | [4]; at 3.7 µM 4% | [4]; at 11.0 µM 2% | [4]; at 33.0 µM 3% | [4]; at 100.0 µM 14% | [5]; at 1.2 µM 0% | [5]; at 3.7 µM 9% | [5]; [16] 38% | [5]; at 11.0 µM 11% | [5]; at 33.0 µM 33% | [5]; [17] 42% | [5]; at 100.0 µM 52% | [6]; at 1.2 µM 0% | [6]; at 3.7 µM 5% | [6]; [16] 3% | [6]; at 11.0 µM 8% | [6]; at 33.0 µM 11% | [6]; [17] 19% | [6]; at 50.0 µM -9.35% and -12.8% | [6]; at 100.0 µM -3% | [7]; at 1.2 µM -1% | [7]; at 3.7 µM 6% | [7]; at 11.0 µM 4% | [7]; at 33.0 µM 5% | [7]; at 100.0 µM 7% | [8]; [16] 47% | [9]; at 1.2 µM -4% | [9]; at 3.7 µM -2% | [9]; at 11.0 µM -6% | [9]; at 33.0 µM -15% | [9]; at 100.0 µM -5% | [10]; [16] -4% | [10]; [17] -10% | [10]; at 50.0 µM -40.1% and -51.6% | [11]; at 1.2 µM -2% | [11]; at 3.7 µM -6% | [11]; [16] -5% | [11]; at 11.0 µM -5% | [11]; at 33.0 µM -12% | [11]; [17] -4% | [11]; at 50.0 µM -32.9% and 0.5% | [11]; at 100.0 µM -10% | [12]; at 1.2 µM -1% | [12]; at 3.7 µM -1% | [12]; at 11.0 µM -1% | [12]; at 33.0 µM 1% | [12]; at 100.0 µM 12% | [13]; at 1.2 µM 1% | [13]; at 3.7 µM 8% | [13]; at 11.0 µM 0% | [13]; at 33.0 µM 7% | [13]; at 100.0 µM 26% | [14]; at 1.2 µM 21% | [14]; at 3.7 µM 43% | [14]; at 11.0 µM 68% | [15]; [16] 13% | [15]; [17] -5% | [15]; at 50.0 µM 21.4% and -23.4%
87.4% (active) and 16.2% (inactive): [8]; at 50.0 µM
78.3% (active) and -3% (inactive): [5]; at 50.0 µM
